# Source: PubChem BioAssay
# Efflux pump inh: inhibitors of Candida antifungal efflux pumps expressed in yeast | 0.44% of 330,000 active | S. cerevisiae Candida pump triplex, Nile Red efflux | inhibition, % at 10 µM | AID 485275;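 active means plate passing quality check with inhibition over a set limit, or well fluorescence over plate mean plus 4 SD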;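 further: Nile Red retained in pooled yeast measured as flow cytometry median fluorescence; higher means more Nile Red kept so more efflux inhibition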
# H9c2 protect: modulators protecting cardiomyocytes from myocardial damage | 0.63% of 360,000 active | AID 588492 | protection from H2O2 cell death, % at 20 µM | H9c2 cardiomyocytes, H2O2 injury protection, ATPLite, 2 h;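 active means compounds giving at least 50% protection of heart cells from peroxide-induced death in the single-dose screen, raw or plate-pattern-corrected value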
# Calb FLC: C. albicans growth modulation with fluconazole; C. albicans CaCi-2 (fluconazole-resistant clinical isolate) + fluconazole, Alamar Blue growth, 48 h; growth inhibition, % (concentration not given with the values); 0.57% of 300,000 active;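 active means growth inhibition above about 58% in most replicates, limit read from the data, passing the limit was not always enough; inconclusive means exactly half the replicates above a set limit; inactive means most replicates below a set limit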;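 further: all wells also contain fluconazole at 8 µg/ml as a sub-toxic cotreatment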
# KCC2 mod: KCC2 (human) Cl- transport modulation. Q9H2X9. KCC2 cells, thallium flux FluoZin-2 fluorescence. B-score of Tl+ flux slope (higher = more flux/activation; lower = inhibition) at 10 µM. 2.2% of 190,000 active;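 active means thallium flux slope and its plate-corrected score both differing from the plate sample mean at a set confidence after two filtering rounds, in either direction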;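 further: slope of fluorescence scaled to starting intensity during 10 to 20 s after thallium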
# PHOSPHO1 inh: PHOSPHO1 (human) inhibition. Q8TCT1. recombinant PHOSPHO1, absorbance phosphatase assay. inhibition, % at 13.3 µM. 1.1% of 290,000 active. AID 1565; in the data active means inhibition above about 60%
# Target sequence (Q8TCT1 whole entry, looked up): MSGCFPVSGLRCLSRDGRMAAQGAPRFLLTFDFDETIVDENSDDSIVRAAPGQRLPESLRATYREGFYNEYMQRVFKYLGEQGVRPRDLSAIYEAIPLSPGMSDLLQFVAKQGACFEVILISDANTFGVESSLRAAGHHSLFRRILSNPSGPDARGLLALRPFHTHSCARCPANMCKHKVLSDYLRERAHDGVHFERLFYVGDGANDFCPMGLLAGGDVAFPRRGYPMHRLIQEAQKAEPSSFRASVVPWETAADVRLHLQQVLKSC
# KCC2 secondary: KCC2 (human) modulation, secondary assay | shares compounds with KCC2 mod | 15% of 3,700 active | normalised thallium flux (F/F0 slope) at 10 µM | HEK293-KCC2, thallium flux, FluoZin2 fluorescence; stronger effect = higher value;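 active means thallium flux slope above the same plate's solvent-only control mean plus 3 SD; inconclusive means the two replicate wells disagree; inactive means no significant difference from solvent-only control wells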
# KCC2 bumet counter: thallium flux despite bumetanide block in KCC2 cells, secondary assay 3 | shares compounds with KCC2 mod | 49% of 3,700 active | normalized thallium flux at 10 µM | HEK293-KCC2 + bumetanide/ouabain, thallium flux FluoZin2; stronger effect = higher value;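 active means thallium entry rate above the same plate's blocked-transporter control wells by more than 3 SD; inconclusive means the two repeat wells disagree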;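 further: raw slope of fluorescence over initial fluorescence between 10 and 20 s after thallium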
# KCC2 secondary2: KCC2 (human) modulation, second secondary assay; shares compounds with KCC2 mod; HEK293-KCC2, thallium flux FluoZin2 fluorescence; actives lie on both sides; F/F0 rise rate, 10–20 s post-thallium; normalized thallium flux at 10 µM; 23% of 3,700 active;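 active means thallium flux slope more than 3 SD above or below the plate's solvent-only control mean, mostly below; inconclusive means the two repeat wells disagreed; inactive means no significant shift from solvent-only controls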
# HEK counter1: parental HEK flux effect, counter-screen | shares compounds with KCC2 mod | AID 1716 | thallium flux rate (normalised fluorescence) at 10 µM | HEK293 parental cells, thallium flux FluoZin2, ouabain; baseline-ratio fluorescence slope, 10–20 s after thallium | 46% of 3,700 active;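 active means thallium flux rate significantly above the same plate's solvent-only control wells, beyond their mean plus 3 SD; inconclusive means the two replicate wells gave conflicting results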
# KCC2 ouabain: modulates human KCC2 on retest with ouabain. shares compounds with KCC2 mod. HEK293-KCC2, thallium flux FluoZin2 fluorescence; bidirectional: low = inhibitor, high = activator. raw Tl+ flux slope (below DMSO = inhibition, above = activation) at 10 µM. 48% of 3,700 active. AID 1717;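 active means thallium flux slope beyond 3 SD from same-plate DMSO control mean in most replicates, usually higher, sometimes lower; inconclusive means repeat tests gave conflicting results; inactive means no significant difference from controls in most replicates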;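 further: slope of initial-normalized fluorescence between seconds 10 and 20 after thallium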
# HEK293 Tl flux2: acts in parental HEK cells, second KCC2 counter-screen. shares compounds with KCC2 mod. HEK293 parental, thallium flux FluoZin-2 fluorescence slope. 33% of 3,700 active. AID 1718. thallium flux slope at 10 µM;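 active means thallium flux slope above the same plate's solvent-control mean plus 3 SD in both duplicate wells; inconclusive means duplicate wells that disagreed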;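 further: run without ouabain in cells lacking the KCC2 cotransporter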
# Hits are given with their value; – = inactive; ? = inconclusive; · = no result shown. Only some compounds are listed: those with a hit (about 3.3% of all), similar ones and a draw of the others.
SMILES,Efflux pump inh,H9c2 protect,Calb FLC,KCC2 mod,PHOSPHO1 inh,KCC2 secondary,KCC2 bumet counter,KCC2 secondary2,HEK counter1,KCC2 ouabain,HEK293 Tl flux2
O=C(NN=C1CCCCCCC1)c1ccc2ccccc2n1,–,–,–,22.5,–,–,0.0381,?,0.0265,0.035,0.0207
Cc1ccc(Cn2c(SC(C)C(N)=O)nc3ccccc3c2=O)cc1 (centres undefined),–,–,–,8.6,–,–,0.022,–,0.015,0.03,0.018
O=C(CSc1nnc(-c2cccnc2)n1Cc1ccco1)c1ccc(Br)cc1,–,–,?,·,–,·,·,·,·,·,·
Cc1cc(NC(=O)CCC(=O)N(Cc2ccco2)C2(C(=O)NC3CCCCC3)CCN(C)CC2)no1,–,–,–,-5.9,–,–,–,–,–,–,–
O=C(CCN1CCN(Cc2ccccc2)CC1)Nc1cccc(Cl)c1,–,–,–,-3.8,–,–,–,0.024,–,0.014,–
CCC(C(=O)Nc1ccon1)c1ccccc1 (centres undefined),–,–,–,·,–,·,·,·,·,·,·
Cc1ccc(C2=NC3(CCCC3)NC2=S)cc1,–,–,–,5.6,–,–,0.019,–,0.011,–,?
COc1ccc(CCNC(=O)CCCc2ccccc2)cc1OC,–,–,–,·,–,·,·,·,·,·,·
COc1ccc2c(c1)O[C@@H](c1cccc(C(F)(F)F)c1)[C@H](OC(=O)NCCc1ccc(OC)c(OC)c1)C2=O,–,·,–,38,–,–,0.028,?,0.029,0.037,0.022
COc1ccc(C(=O)NC(=S)N2CCCCC2)cc1[N+](=O)[O-],–,–,–,6.77,–,–,0.0212,–,0.012,–,?
O=C(Oc1c(-c2ccccc2)oc2ccccc2c1=O)c1ccccc1,–,–,–,·,–,0.014,0.068,–,?,0.055,?
Cc1n[nH]c(C)c1NC(=O)CSc1nnnn1-c1cccc(F)c1,–,–,·,·,·,·,·,·,·,·,·
C/C(N)=C(/C#N)C(=O)CSc1nc2ccccc2c(=O)n1Cc1ccc(C)cc1,–,–,–,22,–,–,0.021,–,0.025,0.029,0.016
Cc1ccc(/C=C/C(=O)NC(=S)N2CCN(C)CC2)cc1,–,–,–,–,–,·,·,·,·,·,·
Cc1ccc(N2CC(C(=O)N3CCc4ccccc4C3)CC2=O)cc1 (centres undefined),–,–,–,·,–,–,–,–,–,–,–
Cc1ccc(-n2[nH]c(C)c(/C=N/Nc3ccc([N+](=O)[O-])cc3[N+](=O)[O-])c2=O)cc1,–,–,–,-4.7,–,–,0.011,–,–,?,–
Brc1ccccc1-c1nnc(COc2cccc3cccnc23)o1,–,–,–,-3,–,–,–,–,–,0.038,–
O=C(CSc1nnc(Cc2ccccc2)o1)c1ccccc1,–,–,–,-4.4,–,–,?,0.024,–,?,–
CCOc1ccc(CCNC(=O)c2cc3sccc3n2C)cc1OCC,–,–,–,3.9,–,–,–,?,?,–,–
COc1ccc(-c2noc(=O)n2CC(=O)N2CCC(Cc3ccccc3)CC2)cc1,–,–,–,-4.7,–,–,0.0033,0.023,0.0052,0.013,0.0075
O=C(O)CC(NC(=O)Cc1ccc(Cl)cc1)c1ccco1 (centres undefined),–,·,–,-3.4,–,–,–,–,–,–,–
Cc1ccc(-c2noc(COC(=O)c3ccco3)n2)cc1,–,–,·,·,·,·,·,·,·,·,·
Fc1ccccc1COc1ccc(Br)cc1CNCc1ccncc1,–,–,–,-3.3,–,?,–,–,–,0.014,–
O=c1c2ccccc2nc(-c2ccc(Cl)cc2Cl)n1O,–,–,84,5.7,–,0.012,0.02,–,0.012,0.029,–
CCOC(=O)Cc1csc(NC(=S)NC(=O)c2cc(OC)cc(OC)c2)n1,–,–,–,26,–,0.015,0.034,–,0.023,0.065,0.012
SMILES,Efflux pump inh,H9c2 protect,Calb FLC,KCC2 mod,PHOSPHO1 inh,KCC2 secondary,KCC2 bumet counter,KCC2 secondary2,HEK counter1,KCC2 ouabain,HEK293 Tl flux2
C=CCn1cnc2scc(-c3ccc(CC)cc3)c2c1=O,–,–,–,-4.1,–,–,–,–,–,–,–
S=C(Nc1ccccc1)c1nc2ccccc2s1,–,–,–,9.7,–,–,0.013,–,0.013,?,0.014
Cn1c(=O)c2ncn(CC(=O)O)c2n(C)c1=O,–,–,–,–,–,·,·,·,·,·,·
O=S(=O)(NCc1ccccc1)c1ccc(Cl)c(S(=O)(=O)NCc2ccccc2)c1,–,–,–,·,–,–,–,?,–,0.013,–
CCCCn1c(N)c(N(C)C(=O)c2ccc(OCC3CCCO3)cc2)c(=O)[nH]c1=O (centres undefined),–,–,·,·,·,·,·,·,·,·,·
CCNC(=O)C1(C)CCN(C(=O)c2ccc(N(C)C)cc2)C1 (centres undefined),·,–,·,·,·,·,·,·,·,·,·
Cc1ccc(N(C)C(=O)C2CCCN2S(=O)(=O)c2cccc3nsnc23)cc1 (centres undefined),–,–,–,–,–,·,·,·,·,·,·
Cc1cc(CC(C)C)n(-c2nc3ccccc3c(=O)n2OCc2ccccc2)n1,–,–,–,5.1,–,–,0.023,–,0.011,0.052,0.012
Cc1cc(Br)ccc1-n1[nH]c(C)c(C=Nc2cccc3nsnc23)c1=O,–,–,–,16,–,–,0.043,–,0.017,0.04,?
COc1ccc(OC)c(NC(=O)CN2C(=O)NC(C)(c3ccc4c(c3)OCCO4)C2=O)c1 (centres undefined),–,–,·,·,·,·,·,·,·,·,·
Cc1ccc(-n2nc3c(=O)n(CCCC(=O)NCCc4ccccc4)nc(C)c3c2C)cc1,–,–,–,·,–,·,·,·,·,·,·
CCOc1ccc(-n2cnnn2)cc1S(=O)(=O)NCc1ccccc1,–,–,–,–,–,·,·,·,·,·,·
OC(c1cccc(Cl)c1)c1ncc(-c2cccc3ccccc23)[nH]1 (centres undefined),·,–,·,·,·,·,·,·,·,·,·
Cc1ccc(Nc2nc(Cl)nc3ncn(C)c23)c(C)c1,·,–,·,·,·,·,·,·,·,·,·
Cn1nnnc1NN=Cc1ccccc1,·,–,·,·,·,·,·,·,·,·,·
COc1ccccc1Nc1nnc(SCC(=O)N2CCCC2)s1,–,–,–,–,–,·,·,·,·,·,·
COc1cc(/C=C(\C#N)C(=O)Nc2cccc(C(=O)O)c2)ccc1OCc1ccc(F)cc1,–,–,–,·,–,·,·,·,·,·,·
